PubChem BioAssay (NCATS)
Results filed as inconclusive are left out. Unmarked numbers belong to inactive results. Activity calls are given as the source filed them. Calls follow the shape of the dose curve; as a rule, active = well fitted inhibition curve with a large enough effect; inconclusive = small, poorly fitted or top-dose-only effect; inactive = no such curve, though single readings can be large or run the other way.

What follows are compounds tested on Zika virus NS2B-NS3 protease (unlinked complex) (assay: Primary screen GU Rhodamine qHTS for Zika virus inhibitors: Unlinked NS2B-NS3 protease assay (AID 1347159; also: nearly all actives have a fitted effect of over 60% in size)). Conditions: Recombinant ZIKV NS2B-NS3 protease, Rhodamine110 substrate fluorescence; series mostly up to 107 µM; activity change, negative = inhibition: at the top concentration.
Outline: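 Noncovalent NS2B hydrophilic domain/NS3 protease complex (25 nM final) in 10 mM Tris-HCl pH 8.0, 0.01% Tween 20, preincubated 15 min with compounds (up to 114 microM), then 1.5 microM Rhodamine110 substrate. Fluorescence change over 15 min fitted to 4-parameter Hill.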
% is scaled to controls: 0 for no effect and ±100 for the full control effect; potency is read from the fitted curve at half-maximal effect.

SMILES | activity change, negative = inhibition | Potency
COC1=CC(=O)O[C@@H](CCc2ccccc2)C1 | 33.2% | 
O=C(N1CCOCC1)N1CCN(c2ccc(Cl)cc2)CC1 | 7.07% | 
C/C=C(\C)C(=O)OC1CC2C(C)(C)OC(=O)CC(OC(C)=O)C2(C)C2CC(OC(=O)C(C)C)C3(C)C(c4ccoc4)CC4OC43C12C (configuration not stated) | 10.5% [at 32.5 µM] | 
C[C@H]1C(=O)O[C@H]2[C@H](O)[C@]34C5OC(=O)[C@]3(O[C@@H]3OC(=O)[C@H](O)C34[C@H](C(C)(C)C)[C@H]5O)C12O (some centres not stated) | 3.12% [at 57.1 µM] | 
CCN1C[C@]2(OC(=O)c3ccccc3NC(C)=O)CC[C@H](OC)[C@@]34[C@@H]2C[C@@H]([C@@H]13)[C@@]1(O)C[C@H](OC)[C@H]2C[C@@H]4[C@]1(O)[C@H]2OC | 7.89% | 
CC[C@H]1CN2CC[C@H]1C[C@@H]2[C@@H](O)c1ccnc2ccc(OC)cc12 | 20.4% | 
Oc1ccc2c3c1O[C@H]1[C@H](N(CCCl)CCCl)CC[C@@]4(O)[C@@H](C2)N(CC2CC2)CC[C@]314 | -3.74% [at 19.1 µM] | 
C/C=C(\C)C(=O)O[C@H]1[C@H](OC(C)=O)[C@]2(CO)[C@H](O)[C@H](O)[C@]3(C)C(=CCC4[C@@]5(C)CC[C@H](O[C@@H]6O[C@H](C(=O)O)[C@@H](O)[C@H](O[C@@H]7OC[C@H](O)[C@H](O[C@@H]8OC[C@H](O)[C@H](O)[C@H]8O)[C@H]7O)[C@H]6O[C@@H]6O[C@H](CO)[C@@H](O)[C@H](O)[C@H]6O)C(C)(C)C5CC[C@]43C)[C@@H]2CC1(C)C (some centres not stated) | -9.49% [at 19.1 µM] | 
COCC1OC(=O)c2coc3c2C1(C)C1=C(C3=O)C2CCC(=O)C2(C)CC1O (configuration not stated) | 15.3% | 
COC1CC(=O)C23C(=O)NC(CC(C)C)C2C(C)=C(C)C(OO)C3/C=C(\C)CCC(O)C1O (configuration not stated) | -0.834% [at 57.1 µM] | 
COc1cc2c(cc1OC)[C@@]13CCN4CC5=CCO[C@H]6CC(=O)N2[C@H]1[C@H]6[C@H]5C[C@H]43 | 20.9% [at 57.1 µM] | 
CC1C/C=C/C(O)C(O)CC/C=C/c2cc(O)cc(O)c2C(=O)O1 (configuration not stated) | -15.1% | 
CC(=O)OC1CC(O)C2(C)C(CC(OC(C)=O)C3(C)C2CCC2(C)C(c4ccoc4)C(=O)C4OC423)C1(C)C (configuration not stated) | -9.25% [at 57.1 µM] | 
CCCN1CCO[C@H]2c3cc(O)ccc3OC[C@@H]21 | 53.8% | 
CC(CCc1ccc(O)cc1)O[C@@H]1O[C@H](CO[C@H]2OC[C@](O)(CO)[C@H]2O)[C@@H](O)[C@H](O)[C@H]1O (some centres not stated) | 19% [at 57.1 µM] | 
N#C[C@@H](O[C@@H]1O[C@H](CO[C@@H]2O[C@H](CO)[C@@H](O)[C@H](O)[C@H]2O)[C@@H](O)[C@H](O)[C@H]1O)c1ccccc1 | 0.396% [at 57.1 µM] | 

SMILES | activity change, negative = inhibition | Potency
CC(C)(C)c1cc(C(C)(C)C)c2c(c1)C(O)(C(F)(F)F)C(=O)O2 (configuration not stated) |  | 7.94 µM (active)
COc1cc(C(=O)O[C@H]2[C@@H]3C=CO[C@@H](O[C@@H]4O[C@H](CO)[C@@H](O)[C@H](O)[C@H]4O)[C@@H]3[C@@]3(CO)O[C@@H]23)ccc1O | 15.8% [at 57.1 µM] | 
COC1=CC(=O)O[C@@H](/C=C/c2ccccc2)C1 | 10.2% | 
CC(=O)OC12C(O)C(C)C3(O)C4C=C(C)C(=O)C4CC(CO)=CC3C1C2(C)C (configuration not stated) | 7.49% [at 57.1 µM] | 
COC(=O)C1(C)CCC(O)C2(C)c3c(O)cc(C(C)C)cc3C(O)C(OC(C)=O)C12 (configuration not stated) | 11.8% [at 57.1 µM] | 
CC1=C2C[C@H]3[C@@H](CC=C4C[C@@H](O)CC[C@@]43C)[C@@H]2CC[C@]12O[C@@H]1C[C@H](C)CN[C@H]1[C@H]2C | -7.9% | 
COC1CC(O[C@H]2CC[C@@]3(C)C(=CCC4C3C(O)[C@@H](O)[C@]3(C)[C@@H](C(C)=O)CC[C@]43O)C2)OC(C)C1OC1CC(OC)C(OC2OC(C)C(O)C(O)C2O)C(C)O1 (some centres not stated) | 10.7% [at 32.5 µM] | 
CN1[C@H]2C[C@H](OC(=O)[C@H](CO)c3ccccc3)C[C@@H]1[C@@H](O)C2 | -18.4% | 
CC(=O)OC1CC(O)C(C)(C)C2CC(OC(C)=O)C3(C)C(CCC4(C)C(c5ccoc5)C(=O)C5OC543)C12C (configuration not stated) | 6.4% [at 57.1 µM] | 
CN1[C@@H]2CC[C@H]1CC(OC(=O)C1C=Nc3ccccc31)C2 (some centres not stated) | 32.7% | 
C[C@@]12C[C@@H](c3ccoc3)OC(=O)C1CC[C@]1(C)[C@H]2[C@H]2C=C[C@]1(O)C(=O)O2 (some centres not stated) | 3.93% | 
CN1C(=O)c2ccccc2NC(=O)C1Cc1ccccc1 (configuration not stated) | 0.117% | 
CN(C(=O)Cc1ccccc1)C(CN1CCCC1)c1ccccc1 (configuration not stated) | 27.4% | 
N#CC(OC1OC(COC2OC(CO)C(O)C(O)C2O)C(O)C(O)C1O)c1ccccc1 (configuration not stated) | 24.2% [at 57.1 µM] | 
O=C1C[C@@H]2OCC=C3CN4CC[C@]56c7ccccc7N1[C@H]5[C@H]2[C@H]3C[C@H]46 | 12.9% | 
Cc1c(Cl)cccc1S(=O)(=O)Nc1nc(CC(=O)N2CCN(C)CC2)cs1 | 27.5% | 
